Experimental data reported in the supplement of paper PMC10338343.
± gives the standard deviation.

The sequences below were run on MILI (PIWIL2) piRISC loaded with L1MC piRNA (26 nt) (assay: pre-steady-state target cleavage rate (min^-1); guide: L1MC piRNA 5'p-UAACUAAAUACUAUGCAAGCUGUAGG; MIWI and MILI are mouse PIWI proteins and EfPiwi is from a freshwater sponge; tags in brackets are library labels; higher = faster piRNA-guided slicing of the target). Settings: auxiliary factor: 500 nM mouse GTSF1.
How it was run: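 Sequencing of uncleaved targets, normalised to depth and to weakly complementary targets, was the readout of this Cleave-'n-Seq assay. A transcribed, DNA-blocked target RNA library (0.1 nM) was mixed with 1 nM active affinity-purified piRISC carrying one synthetic guide, with or without 500 nM GTSF1 partner protein, in HEPES–potassium acetate buffer at 33 °C for 0–8 or 0–960 min. Three trials were pooled, k3 was capped at 0.0001 min^-1, and a burst-and-steady-state fit gave the pre-steady-state cleavage rate.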

Row | Sequence | pre-steady-state target cleavage rate
1 | UCCUGGAACAGCUUGCUUAGUAUUUAGUUA | 0.264 ± 0.01
2 | UCCUGCUACAGGUUGCAUAGUAUUAAGUUA | 0.208 ± 0.034
3 | UCCUCCUACAGCUUGCAUAGUAUUUUCUAA | 0.143 ± 0.028
4 | UCCUGGAACAGGUAGCAUAGUAUUUAGUUA | 0.209 ± 0.016
5 | UCCUGGUACAGCUUGGAUAGUAAUUAGUUA | 0.226 ± 0.057
6 | UCCUGGAUGAGCUUGCAUUGUAAUUAGUUA | 0.0683 ± 0.013
7 | UCCUGCUACACCUAGCAUAGUAUUUAGUUA | 0.254 ± 0.021
8 | UCCUGGAUGUGCUUGCAUUGUAUUUAGUUA | 0.0666 ± 0.013
9 | UCCUCCUACAGCUUGCAUAGUAUUUAGUA | 0.177 ± 0.021
10 | UCCUGGUACAGGAUGCAUAGUAUUUAGUUA | 0.215 ± 0.021
11 | UCCUCUACAGCUUGCAUAGUAUUUAGUUA | 0.31 ± 0.013
12 | UCCUGGAACAGUCUUGCAUAGUAUUUAGUUA | 0.26 ± 0.018
13 | UCCUCCUACUGCUUGCAUUGUAUUUAGUUA | 0.212 ± 0.013
14 | UCCUGCUACAGCUAGCAUUGUAUUUAGUUA | 0.225 ± 0.019
15 | UCCUGGAUCAGCAUGCAUAGUAAUUAGUUA | 0.181 ± 0.025
16 | UCCUCCUACAGCUUGGAUAGUAUUUUGUUA | 0.164 ± 0.028
17 | UCCUGGAUCAGCUUGGAUAGUAAUUAGUUA | 0.167 ± 0.018
18 | UCCUCCUACUCGUUGCAUAGUAUUUAGUAA | 0.176 ± 0.024
19 | UCCUGGAACAGCUUGCAAAGUAUUUAGUUA | 0.135 ± 0.0089
20 | UCCUGGAACAGGUUGCAUAGUAUUUAGUAA | 0.232 ± 0.02

Row | Sequence | pre-steady-state target cleavage rate
21 | UCCUGGAACAGGUUGCAUUGUAUUUAGUUA | 0.157 ± 0.014
22 | UCCUGGAACAGCUUGCAAAGUAUUUAGUAA | 0.158 ± 0.022
23 | UCCUGGUUCAGCUUGGAUAGUAUUUAGUUA | 0.191 ± 0.022
24 | UCCUCCUACAGCUUGCAUAGUAUUUAAUUA | 0.11 ± 0.019
25 | UCCUGGAUGAUCUUGCAUAGUAUUUAGUUA | 0.145 ± 0.016
26 | UCCUGGUAGAGCUUGCAUAGUAUUAAGUUA | 0.207 ± 0.034
27 | UCCUCCUACAGCUUGCAUAGAUUUUAGUUA | 0.0522 ± 0.012
28 | UCCUCCUACAGCAUGCAUAGUAUUUACUUA | 0.16 ± 0.022
29 | UCCUCCAUACAGCUUGCAUAGUAUUUAGUUA | 0.171 ± 0.021
30 | UCCUGCUACAGCUUGCCUAGUAUUUAGUUA | 0.222 ± 0.015
31 | UCCUGGAACCAGCUUGCAUAGUAUUUAGUUA | 0.365 ± 0.032
32 | UCCUCCUUCAGCUUGCUUAGUAUUUAGUUA | 0.286 ± 0.015
33 | UCCUGGAAGAGCUUGCAUAGUAAUUAGUUA | 0.177 ± 0.015
34 | UCCUCCUACAGCUUGCAUAGUAUUUUGUUA | 0.177 ± 0.023
35 | UCCUGGAUGAGCUUGCAUAGUAUUGAGUUA | 0.164 ± 0.036
36 | UCCUGCUUCAGCAUGCAUAGUAUUUAGUUA | 0.291 ± 0.015
37 | UCCUGCUACAGCUUGCAUAGUAUCUUAGUUA | 0.259 ± 0.027
38 | UCCUGGAUGAGCUUGACAUAGUAUUUAGUUA | 0.0929 ± 0.01
39 | UCCUGGAUGACGUUGCAUAGUAUUUAGUUA | 0.176 ± 0.02
40 | UCCUGGAUCAGCUUGCUUAGUAUUAAGUUA | 0.129 ± 0.016

Same assay, conditions: auxiliary factor: none (no GTSF1)

Row | Sequence | pre-steady-state target cleavage rate
41 | UCCUGGAACAGCUUGCUUAGUAUUUAGUUA | 0.00723 ± 0.0021
42 | UCCUGCUACAGGUUGCAUAGUAUUAAGUUA | 0.00616 ± 0.0022
43 | UCCUCCUACAGCUUGCAUAGUAUUUUCUAA | 0.00357 ± 0.0031
44 | UCCUGGAACAGGUAGCAUAGUAUUUAGUUA | 0.00531 ± 0.0016
45 | UCCUGGUACAGCUUGGAUAGUAAUUAGUUA | 0.00415 ± 0.0029
46 | UCCUGGAUGAGCUUGCAUUGUAAUUAGUUA | 0.0035 ± 0.0031
47 | UCCUGCUACACCUAGCAUAGUAUUUAGUUA | 0.00758 ± 0.0022
48 | UCCUGGAUGUGCUUGCAUUGUAUUUAGUUA | 0.00523 ± 0.0031
49 | UCCUCCUACAGCUUGCAUAGUAUUUAGUA | 0.00474 ± 0.0025
50 | UCCUGGUACAGGAUGCAUAGUAUUUAGUUA | 0.0111 ± 0.0037
51 | UCCUCUACAGCUUGCAUAGUAUUUAGUUA | 0.00953 ± 0.0028
52 | UCCUGGAACAGUCUUGCAUAGUAUUUAGUUA | 0.00993 ± 0.0026
53 | UCCUCCUACUGCUUGCAUUGUAUUUAGUUA | 0.00808 ± 0.0019
54 | UCCUGCUACAGCUAGCAUUGUAUUUAGUUA | 0.007 ± 0.0024
55 | UCCUGGAUCAGCAUGCAUAGUAAUUAGUUA | 0.00637 ± 0.0027
56 | UCCUCCUACAGCUUGGAUAGUAUUUUGUUA | 0.00424 ± 0.0026
57 | UCCUGGAUCAGCUUGGAUAGUAAUUAGUUA | 0.00352 ± 0.0023
58 | UCCUCCUACUCGUUGCAUAGUAUUUAGUAA | 0.00408 ± 0.0019
59 | UCCUGGAACAGCUUGCAAAGUAUUUAGUUA | 0.00796 ± 0.0019
60 | UCCUGGAACAGGUUGCAUAGUAUUUAGUAA | 0.00824 ± 0.0023

Row | Sequence | pre-steady-state target cleavage rate
61 | UCCUGGAACAGGUUGCAUUGUAUUUAGUUA | 0.00837 ± 0.0019
62 | UCCUGGAACAGCUUGCAAAGUAUUUAGUAA | 0.00401 ± 0.0024
63 | UCCUGGUUCAGCUUGGAUAGUAUUUAGUUA | 0.013 ± 0.0035
64 | UCCUCCUACAGCUUGCAUAGUAUUUAAUUA | 0.00326 ± 0.0027
65 | UCCUGGAUGAUCUUGCAUAGUAUUUAGUUA | 0.00813 ± 0.003
66 | UCCUGGUAGAGCUUGCAUAGUAUUAAGUUA | 0.00672 ± 0.0026
67 | UCCUCCUACAGCUUGCAUAGAUUUUAGUUA | 0.00358 ± 0.002
68 | UCCUCCUACAGCAUGCAUAGUAUUUACUUA | 0.00307 ± 0.0026
69 | UCCUCCAUACAGCUUGCAUAGUAUUUAGUUA | 0.00652 ± 0.002
70 | UCCUGCUACAGCUUGCCUAGUAUUUAGUUA | 0.0074 ± 0.0022
71 | UCCUGGAACCAGCUUGCAUAGUAUUUAGUUA | 0.00736 ± 0.0021
72 | UCCUCCUUCAGCUUGCUUAGUAUUUAGUUA | 0.00762 ± 0.002
73 | UCCUGGAAGAGCUUGCAUAGUAAUUAGUUA | 0.00468 ± 0.0028
74 | UCCUCCUACAGCUUGCAUAGUAUUUUGUUA | 0.0036 ± 0.0022
75 | UCCUGGAUGAGCUUGCAUAGUAUUGAGUUA | 0.00369 ± 0.0027
76 | UCCUGCUUCAGCAUGCAUAGUAUUUAGUUA | 0.0121 ± 0.0034
77 | UCCUGCUACAGCUUGCAUAGUAUCUUAGUUA | 0.00985 ± 0.0022
78 | UCCUGGAUGAGCUUGACAUAGUAUUUAGUUA | 0.00352 ± 0.0026
79 | UCCUGGAUGACGUUGCAUAGUAUUUAGUUA | 0.00683 ± 0.0027
80 | UCCUGGAUCAGCUUGCUUAGUAUUAAGUUA | 0.00516 ± 0.0021
